Source: PubChem (National Center for Advancing Translational Sciences (NCATS))
p53ts 32C kill: p53ts cell cytotoxicity, permissive temperature. AID 924. H1299-p53A138V at 32C, ATP luminescence viability, 24 h. 130,000 tested, 0.93% active. Potency, µM (doses to about 46.1 µM), most hits filed as cytotoxic; also: nearly all actives have a fitted effect of over 55% in size
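Cells: H1299 p53ts (A138V), 600/well, pre-incubated 16–30 h at 37C. Cpd up to 46 uM, 24 h, 32C. Readout: ATPlite luminescence, 20 min RT. Normalization: DMSO vs tamoxifen 100 uM. AC50 by Hill equation.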
IkB signaling: suppresses IkB signaling in ABC-DLBCL reporter cells. Potency, µM (highest dose often 57.1 µM). ABC-DLBCL IkBa-CBG/CBR dual luciferase ratio, 4 h; response scale: scaled: untreated 0%, proteasome inhibitor 100%. 110,000 tested, 0.04% active; active = well fitted curve in the direction sought with a large enough effect in the signal ratio, not every such curve was filed as active; inconclusive = small, poorly fitted or top-dose-only effect, or a change in a side signal; the % refers to the signal ratio;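 also: the direction sought is a rising ratio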
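Luminescence ratio of IκBα-fused green versus native red beetle luciferase in OCI-Ly3 cells, 4 h post-doxycycline with compound; red signal alone, scaled from basal (0%) to zero light (-100%), flagged nonspecific or cytotoxic effects.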
p53ts 39C kill: kills p53ts cells at the nonpermissive temperature | H1299-p53A138V viability at 39C, ATP luminescence, 24 h | Potency, µM (titrated, usually from 46.1 µM), hits mostly cytotoxic | 130,000 tested, 1.5% active | AID 902; also: nearly all actives have a fitted effect of over 55% in size
Imprint erasure: inducers of genomic imprint erasure in mouse ES cells | mouse ES Peg3-LacZ reporter, beta-gal luminescence, 40 h | Potency, µM (titrated, usually from 60.7 µM), usual class: activators | 110,000 tested, 0.02% active | AID 1948
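Each well holds 300 Peg3LacZ-Neo (maternal) female ES cells incubated 40 h at 37C, 5% CO2. LacZ is measured by BetaGlo luminescence, with AC50 and maximum efficacy derived from dose-response curves.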
A number is an active result; n = inactive; u = inconclusive; x = no result shown; [ ] = another dose, or the depositor's remark. An excerpt weighted towards active compounds, which were near 1.8% of everything screened. Unless noted, calls follow the shape of the dose curve; as a rule, active = well fitted curve in the direction sought with a large enough effect; inconclusive = small, poorly fitted or top-dose-only effect, or another doubt; inactive = no such curve, though single readings can be large; an effect the other way counts as inactive or inconclusive.

SMILES | p53ts 32C kill | IkB signaling | p53ts 39C kill | Imprint erasure
O=C(c1ccccc1)N1CCN(C(=O)c2ccccc2Br)CC1 | n | n | n | n
Cc1ccc(C(=O)Nc2ccc3c(c2)CCC3)o1 | 12.6µM | x | u | x
COc1ccc(CC(=O)Nc2sc3c(c2C(=O)Nc2cccc(C)c2)CCCCC3)cc1 | n | u | 10µM | n[10.9 µM]
CCN(CC)c1nn2c(=O)c(C(=O)NCCc3ccccc3C)cnc2s1 | n | n | n | n[10.9 µM]
CC1CCN(C(=O)CSc2nc(N)cc(N)n2)CC1 | n | n | n | x
CCC(Sc1nncn2c1cc1oc(C)cc12)C(=O)Nc1ccc(F)cc1 (configuration not stated) | n | u | 20µM | n[10.9 µM]
Cc1cc(N2CCN(C)CC2)nc2ccc(NC(=O)Nc3ccc(F)cc3)cc12 | n | u | u | n[10.9 µM]
CCc1cccc(NC(=O)Cn2c(=O)n(CC(=O)NCCc3ccccc3)c(=O)c3ccccc32)c1 | 10µM | u | 6.3µM | n[10.9 µM]
O=Nc1c(-c2c(O)[nH]c3ccccc23)[nH]c2ccccc12 | 25µM | u | 25µM | n
CSc1ccccc1NC(=O)CCS(=O)(=O)c1nc(-c2ccc3c(c2)OCO3)cc(C(F)(F)F)n1 | u | n | 4µM | n[10.9 µM]
Cc1cccc(OCC(=O)Nc2ccc(-c3nc4cc(C)ccc4o3)c(O)c2)c1 | n | n | 10µM | n[10.9 µM]
Cc1ccccc1CSc1ccc(-c2cccs2)nn1 | u | n | 11µM | n[10.9 µM]
CCOC(=O)c1ccc(NC(=O)CSc2nc3c(c(=O)n2C)SC(C)C3)cc1 (configuration not stated) | 7.9µM | n | 13µM | n
Cc1cc(C(=O)O)c2c(=O)n(C)c(=O)n(C)c2n1 | n | n | n | u
c1ccc(-c2ccc(N3CC4(CCNCC4)C3)cc2)cc1 | 20µM | n[11.4 µM] | 15.8µM | x
COc1ccc2nc(NC(=O)c3nc(SCc4ccccc4F)ncc3Cl)sc2c1 | n | n | n | n[10.9 µM]
COc1cccc(CNC(=O)c2cc3ccc4cccnc4c3[nH]2)c1 | n | u | u | n[10.9 µM]
CCCCN1C(=O)C(O)(CC(=O)c2ccc(CC)cc2)c2cc(Br)ccc21 (configuration not stated) | u | n | u | n[10.9 µM]
CCOc1ccccc1Nc1nc(-c2cccc(Cl)c2)c2c(n1)-c1ccccc1OC2 | u | u | 12.6µM | n[10.9 µM]
CC(=O)c1ccc(NC(=O)CSc2nc(-c3cccc(F)c3)nc3c2c(=O)n(C)c(=O)n3C)cc1 | n | n | n | n[10.9 µM]
COCCNc1nc(-c2ccc(N(C)C)cc2)nc2ccccc12 | 13µM | n[11.4 µM] | 10µM | n
CC(C)=CCC/C(C)=C/CO | n[9.22 µM] | n[11.4 µM] | n[9.22 µM] | n[10.9 µM]
Cc1ccc2cc(CN(CC3CCCO3)C(=O)C(C)C)c(=O)[nH]c2c1 (configuration not stated) | n | n | n | n
COc1cc(C2CC(=O)Nc3cc4c(cc32)OCCO4)cc(OC)c1O (configuration not stated) | n | n | n | n[10.9 µM]
CCCCc1ccc(-c2ccc(Br)cc2)nc1 | n | x | n | x
SMILES | p53ts 32C kill | IkB signaling | p53ts 39C kill | Imprint erasure
C=C(C)Cn1c(SCC)nc2ccccc2c1=O | n | n | n | n
CCCS(=O)(=O)Nc1cc(-c2cn3ccc(C)cc3n2)ccc1C | u | n | u | n[10.9 µM]
Cc1cccc(/N=C/c2c(O)[nH]c3ccccc23)n1 | u | n | u | n
COc1ccc2[nH]cc(CCNC(=O)Nc3cc(C)cc(C)c3)c2c1 | n | n | 13µM | u
O=C(Nc1onc2c1CCCC2)c1ccccc1 | u | n | u | n[10.9 µM]
CCOc1ccc(-c2nc3cc(NC(=O)COc4cccc(C)c4)ccc3o2)cc1 | n | n | n | n[10.9 µM]
Cc1noc(C)c1-c1nc(N2CCOCC2)c2ccccc2n1 | n | n[11.4 µM] | n | n
Oc1[nH]c2ccccc2c1C=Nc1ccc2c(c1)OCCO2 | u | u | 12.6µM | n
COCC(=O)N1CCC2(CCCN(C(=O)Nc3ccccc3)C2)CC1 | n | n[11.4 µM] | n | x
CC(C)COc1ccc(C(=O)Nc2onc3c2CCCC3)cc1 | u | n | 16µM | n[10.9 µM]
COc1ccccc1/C=C/c1nc2ccccc2n1C(C)C | u | n | 16µM | n[10.9 µM]
